Source: PubChem
Compounds with a hit are over-represented: about 5.3% of the library has one in this group of screens.
Vaccinia mCherry: vaccinia inhibition (mCherry reporter). Potency, µM (doses to about 36.5 µM), without a hit: top-dose activity change, negative = inhibition, hits mostly inhibitors. AID 720579. 310,000 compounds, 0.63% hits. Vaccinia virus mCherry reporter infection, fluorescence; calls by dose curve; tested in A549 cells; note: % is set by controls: 0 for no effect and ±100 for the full control effect; nearly all actives have a fitted effect of over 35% in size
HCV inhibitor: HCV inhibition; Huh7.5.1 HCVcc-Cre infection, luciferase reporter, 44 h; Potency, µM (series often up to 41.8 µM), without a hit: at the highest dose activity change, negative = inhibition, hits mostly inhibitors; 340,000 compounds, 3.4% hits; AID 651820; note: % is set by controls: 0 for no effect and ±100 for the full control effect
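A cell-based infection assay in which seeded cells (1,000 per well) receive test compound after 4 h, are inoculated with HCVcc-Cre at approximately 0.5 moi, and are incubated 44 h before luminescence detection.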
LASV entry inh: blocks Lassa virus binding to or entry into cells. Lassa virus pseudotype entry inhibition, cell reporter. Potency, µM (series often up to 37.9 µM), for inactives: at the top dose activity change, negative = inhibition, actives largely listed as inhibitors. 300,000 compounds, 1.2% hits. AID 540256; calls by dose curve; tested in HEK293 cells; note: % is set by controls: 0 for no effect and ±100 for the full control effect; nearly all actives have a fitted effect of over 50% in size
FMDV antiviral: blocks foot and mouth disease virus; FMDV antiviral cell-based qHTS; Potency, µM (top dose mostly 57.9 µM), without a hit: at the top dose activity change, negative = inhibition, most hits filed as inhibitors; 410,000 compounds, 1.2% hits; AID 1159524; calls by dose curve; tested in HEK293T cells; note: read-out not given here; % is set by controls: 0 for no effect and ±100 for the full control effect; nearly all actives have a fitted effect of over 45% in size
VACV Venus inh: inhibitors of vaccinia virus (Venus reporter). Potency, µM (top dose mostly 36.5 µM), for the others: at the top dose activity change, negative = inhibition, hits mostly inhibitors. Vaccinia virus Venus reporter expression, fluorescence. 330,000 compounds, 0.46% hits; calls by dose curve; tested in A549 cells; note: % is set by controls: 0 for no effect and ±100 for the full control effect; nearly all actives have a fitted effect of over 30% in size
MARV entry inh: blocks Marburg virus binding to or entry into cells | Marburg virus pseudotyped entry inhibition, cell reporter | Potency, µM (top dose mostly 37.8 µM), for inactives: at the highest dose activity change, negative = inhibition, hits mostly inhibitors | 300,000 compounds, 1.8% hits; calls by dose curve; tested in HEK293 cells; note: % is set by controls: 0 for no effect and ±100 for the full control effect
HCV inh confirm: HCV inhibition, cherry-pick confirmation; shares compounds with HCV inhibitor; HCVcc-Cre infectious virus cell assay, luciferase, inhibition; Potency, µM (highest dose often 41.8 µM), inactives show top-dose activity, negative = inhibition, actives largely listed as inhibitors; 640 compounds, 78% hits; note: nearly all actives have a fitted effect of over 80% in size
HCV cytotox: host cell cytotoxicity counter-screen for HCV inhibitors | shares compounds with HCV inhibitor | HCV host cell line cytotoxicity counterscreen | Potency, µM (series often up to 41.8 µM), inactives show at the highest dose activity change, negative = cytotoxicity, most hits filed as inhibitors | 640 compounds, 22% hits;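 note: 44 h compound exposure; % is set by controls: 0 for no effect and ±100 for the full control effect; nearly all actives have a fitted effect of over 55% in size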
* = called active by the depositor; i = inactive; ? = inconclusive; nt = no result given; ! = a repeat was not active; [ ] = remark or other dose. Unless noted, calls come from the whole dose curve; as a rule, active = well fitted curve in the direction sought with a large enough effect; inconclusive = small, poorly fitted or top-dose-only effect, or another doubt; inactive = no such curve, though single readings can be large; an effect the other way counts as inactive or inconclusive. Potency is the fitted concentration of half-maximal effect.

SMILES | Vaccinia mCherry | HCV inhibitor | LASV entry inh | FMDV antiviral | VACV Venus inh | MARV entry inh | HCV inh confirm | HCV cytotox
O=[N+]([O-])c1ccc(S(=O)(=O)CC(CN2CCCCC2)N2CCCCC2)cc1 (centres undefined) | nt | 4.5µM* | 5.2µM* | 18µM* | nt | 4.6µM* | 11µM* | 20µM*
CCC(C)c1ccc(O[C@@H]2O[C@H](CO)[C@@H](O)[C@H](O)[C@H]2NC(C)=O)cc1 (some centres undefined) | nt | nt | nt | -8% | nt | nt | nt | nt
CC(C)Cc1nc2cc(NS(=O)(=O)N(C)C)cc(C(=O)N3CCSCC3)c2n1C | -1% | nt | nt | 23% | 1% | nt | nt | nt
CCOC(=O)C1=C2C=C(OC)C=CC2OC1CN(CC)CC (centres undefined) | nt | nt | nt | nt | nt | -17%[46.1 µM] | nt | nt
CCN(CC)c1ccc(NC(=O)/C=C/c2cc(Br)ccc2OC)cc1 | -21% | ? | -7% | 0% | ? | -5% | 13µM* | ?
C=C(C#CCCO)CCN1C=C(C(=O)OCC)C(c2ccccc2)NC1=O (centres undefined) | nt | nt | ? | nt | nt | 2%[14.2 µM] | nt | nt
O=C(Nc1cc(Cl)cc(Cl)c1)c1ccc(F)c(S(=O)(=O)N2CCCCCC2)c1 | -13% | nt | ? | ? | -14% | nt | nt | nt
CNc1ccc2nc3ccccc3[n+](C)c2c1 | 137% | 3.2µM* | nt | -17% | 367% | nt | 13µM* | 14µM*
COc1ccc(C2Nc3ccccc3C(=O)N2Cc2ccccc2)cc1COc1ccccc1F (centres undefined) | 19% | nt | nt | nt | -14% | nt | nt | nt
O=C(CN1C2=NCCN2c2ccccc21)C12CC3CC(CC(C3)C1)C2 | nt | ? | ? | ? | ? | ? | 28µM* | 11%
COc1ncc2nc(-c3cccs3)c(=O)n(CCc3ccccc3)c2n1 | nt | nt | nt | -1% | nt | nt | nt | nt
CCCC(=O)Nc1cccc(NC(=O)c2cccc([N+](=O)[O-])c2C)c1 | i | 7.9µM* | 9% | ? | -10% | ? | 13µM* | -16%
COc1ccc(Nc2nc(NC(C)(C)C)nc(N3CCOCC3)n2)c(OC)c1 | nt | 7.1µM* | -7% | 0% | nt | 13µM* | 7µM* | 16%
C/C(=N\NC(=O)C1COc2ccccc2O1)c1ccccn1 (centres undefined) | 4.5µM* | 4.5µM* | 11µM* | -3% | ? | ? | 11µM* | ?
CCC(Sc1nc2ccncc2[nH]1)C(=O)Nc1cc(C)ccc1C (centres undefined) | -10% | nt | 13%[46.1 µM] | -15% | -10% | 2%[46.1 µM] | nt | nt
CC(C)(C)c1ccc(S(=O)(=O)N2CCC(Oc3ccc(-n4cnnn4)cc3)CC2)cc1 | -7% | nt | 13%[46.1 µM] | -25% | -10% | 4%[46.1 µM] | nt | nt
CN(C)c1ccc(/C=C2\Oc3ccc(C#Cc4cccc(N)c4)cc3C2=O)cc1 | ? | ? | nt | 24% | 11% | nt | 8.9µM* | 39%
CCC(=O)Nc1cc2c(cc1C(=O)CC)OCCO2 | -15% | 5.6µM* | 13% | -24% | -10% | 1% | 13µM* | 20%
C[C@H]1C[C@@H]2[C@H]([C@@H](O)C[C@@]3(C)[C@H]2CC[C@]3(O)C(=O)CO)[C@@]2(C)C=CC(=O)C=C12 | -2% | 5.6µM*! | 3% | -10% | -24% | -24% | -5% | 46%
Cc1cccc(Sc2ccc([N+](=O)[O-])cc2[N+](=O)[O-])n1 | -29% | -27% | -26% | ? | -28% | -29% | nt | nt
COc1ccc(NCc2nnc(SCC(=O)c3ccc(OC)cc3)o2)cc1 | nt | ? | 1% | 0% | nt | ? | nt | nt
COc1ccc2c(C)cc(SCc3c(C)noc3C)nc2c1 | -12% | 6.3µM* | -14% | -25% | -8% | -20% | 22µM* | -31%
Oc1ccc(Br)cc1-c1ccn[nH]1 | ? | ? | 9% | 12% | -26% | ? | -28% | -20%
COC(=O)c1cc2ccsc2n1CC(=O)Nc1cc(Cl)ccc1OC | ? | 3.2µM* | -22% | nt | ? | -28% | 7.9µM* | 14µM*
O=C(CCc1nnc2n(Cc3ccc(F)cc3)c(=O)c3ccccc3n12)NCCN1CCOCC1 | -10% | 13% | nt | ? | -11% | nt | nt | nt
SMILES | Vaccinia mCherry | HCV inhibitor | LASV entry inh | FMDV antiviral | VACV Venus inh | MARV entry inh | HCV inh confirm | HCV cytotox
Oc1ccccc1N=Nc1nc(-c2ccccc2)c(-c2ccccc2)[nH]1 | ? | 3.5µM* | 1.4µM* | 28µM* | ? | 1µM* | 7.9µM* | -43%
Cc1ccc(C)c(CNc2ccc(S(=O)(=O)N3CCCCC3)cc2)c1 | nt | 4.5µM* | nt | ? | nt | nt | 25µM* | 31µM*
CC1COC2=C1C(=O)C(=O)c1c2ccc2c1CCCC2(C)C (centres undefined) | -5% | nt | nt | -9% | 9% | nt | nt | nt
COc1ccc(N2CCN(C(=O)C(=O)c3cccc([N+](=O)[O-])c3)CC2)cc1 | -4% | nt | nt | -8% | -4% | nt | nt | nt
COc1cc(C)c(C(=O)Oc2cc(C)c(C(=O)O)c(O)c2)c(O)c1 | 8% | 0.79µM* | nt | 34% | -5% | nt | -10% | -13%
COc1ccccc1NC(=O)C(C)OC(=O)c1cc2ccccc2[nH]1 (centres undefined) | nt | ? | nt | ? | nt | nt | 7.9µM* | 18µM*
COC(=O)c1nn2c(C(F)(F)F)cc(-c3ccc(Br)o3)nc2c1Br | nt | 5.6µM* | -28% | -27% | nt | -5% | ? | -19%
CCOc1ccccc1NC(=O)NC1CCCc2ccccc21 (centres undefined) | nt | ? | nt | ? | nt | nt | 7.9µM* | 31%
COc1ccc(Cc2noc(-c3ccccc3)n2)cc1OC | i | ? | nt | -20% | -26% | nt | nt | nt
COc1ccc(S(=O)(=O)N[C@@H](C)C(=O)OCC(=O)Nc2cc3oc4ccccc4c3cc2OC)cc1 | i | 6.3µM* | 22% | 24% | -16% | ? | 22µM* | 24%
CC(C)Cn1c(N)c(C(=O)CSc2ccccc2)c(=O)n(C)c1=O | ? | ? | 1% | 20µM* | -22% | ? | 7.9µM* | ?
CCOc1ccccc1CNC(=O)C1CCN(C(=O)N2CC(C)Oc3ccc(C)cc32)CC1 (centres undefined) | -25% | ? | nt | ? | -19% | nt | nt | nt
Cc1cc(C)c2nc(NNC(=O)c3ccc(S(=O)(=O)N4CCc5ccccc5C4)cc3)sc2c1 | 16µM* | 4.5µM* | 16µM* | -16% | ? | ? | 3.5µM* | ?
Cc1ccc2nc(C)cc(C(=O)NC3CCCCCC3)c2c1 | nt | 9% | nt | -13% | nt | nt | nt | nt
OC(COCc1ccccc1)Cn1cnc2ccccc21 (centres undefined) | nt | 2% | -2% | 7% | nt | 2% | nt | nt
CC(C)(C)c1ccc(C(=O)OCC(=O)Nc2cccc(S(=O)(=O)NC3=NCCC3)c2)cc1 | -3% | nt | nt | -3% | -15% | nt | nt | nt
